# PubChem BioAssay (Tox21)
# Inconclusive results are not listed. A call without a number means that no potency is given here. Activity calls are given as the source filed them. Unless noted, calls follow the shape of the dose curve; as a rule, active = well fitted curve in the direction sought with a large enough effect in the repeat runs; inconclusive = weak or mixed curves; inactive = no such curve, though single readings can be large; an effect the other way counts as inactive or inconclusive.
# Legend:
# [1] = qHTS assay to identify small molecule antagonists of the glucocorticoid receptor (GR) signaling pathway - cell viability counter screen (AID 720693); also: nearly all actives have a fitted effect of over 55% in size
# [2] = qHTS assay for identifying genotoxic compounds that show differential cytotoxicity against isogenic chicken DT40 cell lines with known DNA damage response pathways - wild type cell line (AID 743012); also: nearly all actives have a fitted effect of over 60% in size; also: potency is read from the fitted curve at half-maximal effect
# Outline: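 Endpoint: CellTiter-Glo luminescence, 30 min RT. Cells: wild type DT40, 300/well. Exposure: compounds in DMSO, 40 h, 37 C/5% CO2, after ~0.5 h pre-incubation.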
# [3] = qHTS assay for identifying genotoxic compounds that show differential cytotoxicity against isogenic chicken DT40 cell lines with known DNA damage response pathways - Rev3 mutant cell line (AID 743014); also: nearly all actives have a fitted effect of over 55% in size; also: potency is read from the fitted curve at half-maximal effect
# [4] = qHTS assay for identifying genotoxic compounds that show differential cytotoxicity against isogenic chicken DT40 cell lines with known DNA damage response pathways - Rad54/Ku70 mutant cell line (AID 743015); also: nearly all actives have a fitted effect of over 60% in size; also: potency is read from the fitted curve at half-maximal effect
# [5] = qHTS assay to identify small molecule antagonists of the androgen receptor (AR) signaling pathway - cell viability counter screen (AID 743033; also: nearly all actives have a fitted effect of over 45% in size)
# [6] = qHTS assay to identify small molecule antagonists of the androgen receptor (AR) signaling pathway using the MDA cell line - cell viability counter screen (AID 743041; also: nearly all actives have a fitted effect of over 45% in size)
# Outline: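 Cytotoxicity counter screen: MDA-kb2 AR-luc cells, compound + R1881, 16 h, 37C, 0% CO2; CellTiter-Fluor added at 15.5 h, fluorescence read after 30 min.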
# [7] = target: Androgen receptor (Homo sapiens) (UniProt P10275); experiment: qHTS assay to identify small molecule agonists of the androgen receptor (AR) signaling pathway (AID 743036; active = well fitted activation curve with a large enough effect in the signal ratio in the repeat runs, with a control signal flat, not every such curve was filed as active; the % refers to the signal ratio)
# Outline: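 Beta-lactamase under UAS control, stably integrated in HEK293 GripTite cells, reports receptor activation. After 16 h compound treatment, cells received FRET substrate for 2 h at room temperature before fluorescence reading.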
# [8] = target: Androgen receptor (Homo sapiens) (UniProt P10275); experiment: qHTS assay to identify small molecule agonists of the androgen receptor (AR) signaling pathway using the MDA cell line (AID 743040; also: nearly all actives have a fitted effect of over 20% in size)
# Outline: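 Luciferase read-out, ONE-Glo, 30 min RT. Cells: MDA-kb2 AR-luc, MMTV promoter with AR and GR response elements. Compound exposure 16 h, 37C, 0% CO2, after 5 h pre-incubation. qHTS agonist mode.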
# [9] = target: Androgen receptor (Homo sapiens) (UniProt P10275); experiment: qHTS assay to identify small molecule antagonists of the androgen receptor (AR) signaling pathway using the MDA cell line (AID 743042; also: nearly all actives have a fitted effect of over 55% in size)
# Outline: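 MDA-kb2 breast carcinoma cells carrying MMTV-luciferase (AR/GR responsive) were co-treated with compounds and the agonist R1881 for 16 h at 37C. Inhibition read as ONE-Glo luminescence; CellTiter-Fluor fluorescence measured in parallel for cytotoxicity.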
# [10] = target: Androgen receptor (Homo sapiens) (UniProt P10275); experiment: qHTS assay to identify small molecule antagonists of the androgen receptor (AR) signaling pathway (AID 743035; active = well fitted inhibition curve with a large enough effect in the signal ratio in the repeat runs, not every such curve was filed as active; the % refers to the signal ratio)
# Outline: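 R1881 agonist challenge of a HEK293 UAS-beta-lactamase AR reporter line in the presence of compound (16 h, 37C); signal taken as FRET fluorescence after 2 h with LiveBLAzer B/G substrate at room temperature.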
# Chain of Androgen receptor (Homo sapiens) (P10275 whole entry, looked up): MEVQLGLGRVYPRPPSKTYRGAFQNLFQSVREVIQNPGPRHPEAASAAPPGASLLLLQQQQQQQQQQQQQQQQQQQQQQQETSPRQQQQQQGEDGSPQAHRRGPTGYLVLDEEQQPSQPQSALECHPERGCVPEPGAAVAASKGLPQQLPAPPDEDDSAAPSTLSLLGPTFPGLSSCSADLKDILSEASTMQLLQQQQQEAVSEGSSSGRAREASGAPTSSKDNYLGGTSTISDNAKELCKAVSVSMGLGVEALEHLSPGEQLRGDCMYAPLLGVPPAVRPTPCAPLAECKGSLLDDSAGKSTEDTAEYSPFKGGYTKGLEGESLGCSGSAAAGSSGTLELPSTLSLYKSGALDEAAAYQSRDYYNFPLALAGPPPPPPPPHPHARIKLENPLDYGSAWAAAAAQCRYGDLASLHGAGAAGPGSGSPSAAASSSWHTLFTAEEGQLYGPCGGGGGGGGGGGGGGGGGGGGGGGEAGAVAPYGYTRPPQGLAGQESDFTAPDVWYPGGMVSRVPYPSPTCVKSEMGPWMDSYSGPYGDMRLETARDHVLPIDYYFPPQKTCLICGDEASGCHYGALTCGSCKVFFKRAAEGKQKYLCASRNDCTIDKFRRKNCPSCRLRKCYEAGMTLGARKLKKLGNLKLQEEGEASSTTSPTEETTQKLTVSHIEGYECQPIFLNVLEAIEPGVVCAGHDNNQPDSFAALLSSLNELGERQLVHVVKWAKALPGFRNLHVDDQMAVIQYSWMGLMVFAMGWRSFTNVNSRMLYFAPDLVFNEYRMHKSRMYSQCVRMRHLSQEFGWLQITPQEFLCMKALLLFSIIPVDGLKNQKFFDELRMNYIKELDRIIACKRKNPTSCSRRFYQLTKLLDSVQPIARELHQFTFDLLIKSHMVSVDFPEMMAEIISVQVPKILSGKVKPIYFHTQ
Structure (SMILES),outcome [1],Potency [2],Potency [3],Potency [4],outcome [5],Potency [6],outcome [7],Potency [8],outcome [9],outcome [10]
Cc1c(Cl)cccc1Cl,inactive,inactive,inactive,inactive,inactive,inactive,–,–,–,–
COc1ccc(CCO)cc1,inactive,inactive,inactive,inactive,–,–,inactive,inactive,inactive,–
CCCCOCC(C)O (stereo unspecified),inactive,inactive,inactive,inactive,–,inactive,–,–,–,–
CC(=O)C(C)O (stereo unspecified),inactive,inactive,inactive,inactive,–,inactive,–,–,–,–
Fc1ccccc1,inactive,inactive,inactive,inactive,inactive,inactive,–,–,–,–
COC(=O)c1cc(Cl)cc(Cl)c1,inactive,inactive,inactive,inactive,–,inactive,–,inactive,inactive,inactive
CCC(=O)c1c(O)cc(O)cc1O,inactive,inactive,inactive,inactive,–,–,–,inactive,inactive,inactive
CC(=O)OCC(=O)Nc1cc(C#N)cc(NC(=O)COC(C)=O)c1Cl,inactive,inactive,inactive,inactive,–,inactive,–,–,–,–
O=C=NCC1CCCC(CN=C=O)C1 (stereo unspecified),inactive,inactive,inactive,inactive,inactive,inactive,–,–,–,–
CC1(C)O[C@H]2CC(=O)OC[C@]23[C@H]2CC[C@@]4(C)[C@H](c5ccoc5)OC(=O)[C@H]5O[C@]54[C@]2(C)C(=O)C[C@@H]13,inactive,inactive,inactive,inactive,–,inactive,–,–,–,–
O=C1OCCO1,inactive,inactive,inactive,inactive,–,inactive,–,–,–,–
C[C@H]1[C@@H](c2ccccc2)NC(=O)N1C,inactive,inactive,inactive,inactive,inactive,inactive,–,–,–,–
CC(C)C1OCCN1CCOC(=O)NCCCCCCNC(=O)OCCN1CCOC1C(C)C (stereo unspecified),inactive,inactive,inactive,inactive,–,inactive,inactive,inactive,inactive,inactive
C=CC(=O)OCC1CCCO1 (stereo unspecified),inactive,inactive,inactive,inactive,–,inactive,–,–,–,–
CNCCS(=O)(=O)O,inactive,inactive,inactive,inactive,inactive,inactive,–,–,–,–
COc1nc(N)nc2nc[nH]c12,inactive,inactive,inactive,inactive,inactive,inactive,–,–,–,–
CC(=O)CCC1=C(C)CCCC1(C)C,inactive,inactive,–,–,inactive,inactive,–,–,–,–
CCCCCCCCCOC(=O)CCCCC(=O)OCCCCCCC,inactive,inactive,inactive,inactive,–,inactive,–,–,–,–
c1ccc2cnccc2c1,inactive,–,30.6 µM (active),54.5 µM (active),inactive,–,–,–,–,–
CCCCCC(C)O (stereo unspecified),inactive,inactive,–,inactive,inactive,inactive,–,–,–,–
CCOC(=O)CC1(C)OCC(C)O1 (stereo unspecified),inactive,inactive,inactive,inactive,–,inactive,–,–,–,–

Structure (SMILES),outcome [1],Potency [2],Potency [3],Potency [4],outcome [5],Potency [6],outcome [7],Potency [8],outcome [9],outcome [10]
Cn1nnc2c(C(N)=O)ncn2c1=O,inactive,inactive,inactive,inactive,–,inactive,–,–,–,–
COC(=O)c1ccccc1C(=O)O,inactive,–,inactive,inactive,–,–,–,–,–,–
CC(=O)Nc1ccc(OC(=O)c2ccccc2OC(C)=O)cc1,inactive,inactive,–,inactive,inactive,–,–,–,–,–
CCC(C)C(=O)OCCc1ccccc1 (stereo unspecified),inactive,inactive,–,inactive,–,inactive,–,–,–,–
CC(Oc1cc(Cl)ccc1Cl)C(=O)O (stereo unspecified),inactive,inactive,inactive,–,–,inactive,–,inactive,inactive,inactive
Cc1ncc([N+](=O)[O-])n1CC(C)O (stereo unspecified),inactive,inactive,–,inactive,–,inactive,–,–,–,–
CC(C)(C)NC[C@H](O)COc1cccc2c1CCCC2=O,inactive,inactive,inactive,inactive,–,inactive,–,–,–,–
O/N=C/C=N/O,inactive,inactive,–,inactive,inactive,inactive,–,–,–,–
CCCCCC/C=C/C(=O)OC,inactive,inactive,inactive,–,inactive,inactive,–,–,–,–
Nc1nc(-c2ccccc2)c(Br)c(=O)[nH]1,inactive,inactive,–,inactive,–,inactive,–,inactive,–,–
Cn1c(=O)c2[nH]c(Br)nc2n(C)c1=O,inactive,–,inactive,inactive,–,–,–,–,–,–
COC(=O)c1cccc(Cl)c1,inactive,inactive,inactive,inactive,–,inactive,–,–,–,–
OCC(O)CN1CCN(c2ccccc2)CC1 (stereo unspecified),inactive,–,inactive,inactive,inactive,–,–,–,–,–
CC(O)COC(C)(C)C (stereo unspecified),inactive,inactive,–,inactive,–,inactive,–,–,–,–
C=CCOC(=O)CCCCCC,inactive,–,inactive,inactive,inactive,inactive,–,inactive,inactive,inactive
C=CCCCCCCCCC(=O)OCCCC,inactive,inactive,inactive,inactive,–,inactive,–,–,–,–
CC(=O)CCc1ccc(OC(C)=O)cc1,inactive,inactive,–,inactive,inactive,inactive,–,–,–,–
Cc1ccnc(N)c1,inactive,–,48.6 µM (active),48.6 µM (active),inactive,–,–,–,–,–
Cc1cc(C)c(C(=O)O)c(C)c1,inactive,inactive,inactive,inactive,–,inactive,–,–,–,–
CC(C)NCC(O)c1ccc2ccccc2c1 (stereo unspecified),inactive,15 µM (active),–,–,inactive,inactive,–,–,–,–
CC(C)=CCC/C(C)=C/COC=O,inactive,inactive,–,inactive,inactive,–,–,–,–,–

Structure (SMILES),outcome [1],Potency [2],Potency [3],Potency [4],outcome [5],Potency [6],outcome [7],Potency [8],outcome [9],outcome [10]
Cc1cccc(Cl)c1,inactive,inactive,–,inactive,inactive,inactive,–,–,–,–
CC1=NN(c2ccc(S(=O)(=O)O)cc2)C(=O)C1,inactive,inactive,inactive,inactive,–,inactive,–,–,–,–
Cc1ccc(N)cc1S(=O)(=O)O,inactive,inactive,inactive,–,inactive,–,–,–,–,–
CC1CCc2c(N3CCC(O)CC3)c(F)cc3c(=O)c(C(=O)O)cn1c23 (stereo unspecified),inactive,26.6 µM (active),–,–,inactive,inactive,–,–,–,–
C[C@@H](O)C(=O)O,inactive,inactive,inactive,inactive,–,inactive,–,–,–,–
Cc1ccccc1C(N)=O,inactive,inactive,–,inactive,inactive,inactive,–,–,–,–
CC(C)COC(=O)c1ccccc1,inactive,inactive,–,–,inactive,inactive,–,inactive,inactive,inactive
CC/C=C\CCOC(=O)c1ccccc1O,inactive,inactive,–,inactive,inactive,–,–,–,–,–
CN1CCOC(c2ccccc2)c2ccccc2C1 (stereo unspecified),inactive,–,inactive,–,–,inactive,–,–,–,–
O=Cc1ccccc1Cl,–,inactive,inactive,inactive,inactive,inactive,–,–,–,–
O=C(O)CONC(=O)c1ccccc1,inactive,–,inactive,inactive,inactive,inactive,–,–,–,–
OCC1(CO)COCOC1,inactive,–,inactive,inactive,inactive,inactive,–,–,–,–
COc1cc2c(cc1OC)C(=O)C(CC1CCN(Cc3ccccc3)CC1)C2 (stereo unspecified),inactive,–,–,–,–,–,inactive,inactive,inactive,–
ONc1ccccc1,–,–,–,inactive,inactive,inactive,–,–,–,–
C=C(C)[C@@H]1CC=C(C)C(=O)C1,inactive,–,inactive,inactive,inactive,inactive,–,–,–,–
CC(=O)OC1CCCCC1C(C)(C)C (stereo unspecified),inactive,–,inactive,inactive,–,inactive,–,inactive,inactive,inactive
c1ccc(-c2nn[nH]n2)cc1,inactive,–,inactive,inactive,inactive,inactive,–,–,–,–
CCCCOC(=O)[C@H](C)O,inactive,–,inactive,inactive,inactive,inactive,–,–,–,–
C=CCSSCCC,inactive,–,inactive,inactive,inactive,inactive,–,–,–,–
CN(C)C(C)(C)CO,inactive,–,inactive,inactive,inactive,inactive,–,–,–,–
O=C(O)CNC(=O)CNC(=O)CNC(=O)CSC(=O)c1ccccc1,inactive,–,inactive,inactive,inactive,inactive,–,–,–,–

Structure (SMILES),outcome [1],Potency [2],Potency [3],Potency [4],outcome [5],Potency [6],outcome [7],Potency [8],outcome [9],outcome [10]
C=C(C)[C@@H]1CC=C(C)CC1,inactive,–,68.6 µM (active),–,–,inactive,–,–,–,–
O=C(NCN1CCOCC1)c1cnccn1,–,inactive,inactive,inactive,inactive,inactive,inactive,inactive,inactive,inactive
C=C(C)c1cccc(C(C)(C)N=C=O)c1,inactive,–,–,–,inactive,inactive,–,–,–,–
CCCC(=O)OCCC(C)CCC=C(C)C (stereo unspecified),inactive,–,–,–,inactive,inactive,–,–,–,–
O=C[O][Al]([O]C=O)[O]C=O,inactive,–,–,–,inactive,inactive,–,–,–,–
CCCCCCC1(C)CCC(=O)O1 (stereo unspecified),inactive,–,inactive,inactive,–,inactive,–,–,–,–
CC(=O)CC(=O)OC(C)(C)C,–,inactive,inactive,inactive,–,inactive,–,inactive,inactive,inactive
COc1ccc2c(c1)c1c3n2CCN(C)C3=NCC1,inactive,–,–,23.7 µM (active),inactive,inactive,–,inactive,–,inactive
CCCC(CC)c1ccccc1 (stereo unspecified),inactive,–,inactive,inactive,inactive,inactive,–,–,–,–
CC1CC(=O)CC(C)(C)C1 (stereo unspecified),–,inactive,inactive,inactive,inactive,–,–,–,–,–
O=C(Cl)c1ccccc1[N+](=O)[O-],–,inactive,inactive,inactive,inactive,–,inactive,inactive,inactive,inactive
N[C@@H](Cc1ccc(O)cc1)C(=O)O,inactive,–,–,–,inactive,inactive,–,–,–,–
NCC1(Cc2noc(=O)[nH]2)CCCCC1,inactive,–,inactive,inactive,inactive,inactive,–,–,–,–
OCCN1CCOCC1,inactive,–,inactive,inactive,inactive,inactive,–,–,–,–
CCC(C)C(C)=O (stereo unspecified),–,inactive,inactive,inactive,inactive,inactive,–,–,–,–
CC(C)c1ccc(C=O)cc1,inactive,–,inactive,inactive,inactive,inactive,–,–,–,–
COC(=O)CCCCC(=O)O,inactive,–,inactive,–,–,inactive,–,–,–,–
CCCCCCCCCCCCCBr,inactive,–,54.3 µM (active),inactive,inactive,inactive,–,–,–,–
C=CCN1C[C@H](C(=O)N(CCCN(C)C)C(=O)NCC)C[C@@H]2c3cccc4[nH]cc(c34)C[C@H]21,inactive,–,inactive,–,inactive,–,–,–,–,–
Cc1ccc(C)c([N+](=O)[O-])c1,–,inactive,inactive,inactive,inactive,inactive,–,–,–,–
CCO[Si](CC)(OCC)OCC,inactive,–,inactive,inactive,inactive,inactive,–,inactive,inactive,inactive
